# HT1080 IDH1KD tx: qHTS for induction of synthetic lethality in tumor cells producing 2HG: qHTS for the HT-1080-IDH1KD cell line; hit rate 2% among 360,000; HT-1080 IDH1 knockdown viability, ATP luminescence, 48 h; AID 686971, 2013; Potency, µM (series often up to 46.1 µM), for the others: at the top dose activity, negative = toxicity, hits mostly cytotoxic;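 also: potency is read from the fitted curve at half-maximal effect; 0% = DMSO wells and -100% = cell-free medium wells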
#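 After a 2 h attachment period, IDH1KD HT-1080 cells took pin-transferred compound for 48 h at 37 °C; ATP-based luminescence after 10 min room-temperature reagent incubation reported viability.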
# TDP1 cell noCPT: qHTS for Inhibitors of human tyrosyl-DNA phosphodiesterase 1 (TDP1): qHTS in cells in absence of CPT; DT40 Tdp1-/- hTDP1 cells, no CPT, ATP luminescence, 48 h; Potency, µM (titrated, usually from 46.2 µM), for inactives: at the highest dose activity change, negative = growth inhibition, hits mostly inhibitors; hit rate 15% among 420,000; AID 686978, 2013; also: potency is read from the fitted curve at half-maximal effect; nearly all actives have a fitted effect of over 55% in size
#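 Chicken DT40 Tdp1-/- cells stably complemented with human TDP1 were seeded at 400 cells/well with DMSO in place of 20 nM camptothecin. After compound pinning, cells grew at least 48 hr at 37 °C; viability read by CellTiter-Glo luminescence.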
# HT1080NT lethal: qHTS for induction of synthetic lethality in tumor cells producing 2HG: qHTS for the HT-1080-NT fibrosarcoma cell line; HT-1080-NT fibrosarcoma viability, CellTiter-Glo ATP luminescence, 48 h; Potency, µM (highest dose often 46.1 µM), inactives show top-dose activity, negative = less viability, actives largely listed as cytotoxic; hit rate 1.6% among 360,000; AID 686970, 2013;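 also: NT is the 2HG producing partner of a matched IDH1 knockdown line; potency is read from the fitted curve at half-maximal effect; 0% = DMSO-treated cells and -100% = media-only wells without cells; nearly all actives have a fitted effect of over 55% in size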
#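 Read-out is CellTiter-Glo luminescence after 10 minutes at room temperature, following 48 hours' compound treatment of HT-1080-NT cells (750 cells/well, RPMI, 5% FBS, 37 degrees C).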
# TDP1 cell CPT: qHTS for Inhibitors of human tyrosyl-DNA phosphodiesterase 1 (TDP1): qHTS in cells in presence of CPT; chicken DT40 Tdp1-/-;hTDP1 cells + 20 nM CPT, ATP luminescence, 48 h; Potency, µM (highest dose often 46.2 µM), for inactives: at the highest dose activity change, negative = growth inhibition, actives largely listed as inhibitors; hit rate 12% among 420,000; also: potency is read from the fitted curve at half-maximal effect; nearly all actives have a fitted effect of over 55% in size
#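 Chicken DT40 Tdp1-/- cells stably complemented with human TDP1 were seeded at 400 cells/well in medium containing 20 nM camptothecin, exposed to pin-transferred compounds, and grown at 37 °C for at least 48 hr. Viability was read as ATP luminescence.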
# uPA surface inh: qHTS for Inhibitors of Cell Surface uPA Generation; cell surface uPA generation assay, qHTS; Potency, µM (highest dose often 38.3 µM), for inactives: at the top dose activity change, negative = inhibition, usual class: inhibitors; hit rate 0.31% among 330,000; AID 540303, 2011; active = well fitted inhibition curve with a large enough effect; inconclusive = small, poorly fitted or top-dose-only effect; inactive = no such curve, though single readings can be large or run the other way; tested in mouse RAW 264.7 cells; also: potency is read from the fitted curve at half-maximal effect; nearly all actives have a fitted effect of over 55% in size
# IL-1B inflam inh: qHTS for Inhibitors of Inflammasome Signaling: IL-1-beta AlphaLISA Primary Screen | THP-1 LPS/ATP IL-1B secretion, AlphaLISA, 16 h; hits give low values | activity change, % at 57.5 µM | hit rate 4.7% among 360,000; in the data active = activity change below about -50%; inconclusive = mostly about -30% to -49%
#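 Secreted IL-1B measured by AlphaLISA bead assay after 16 h compound exposure of THP-1 cells; compounds (final up to 57.5 uM) added 1 h before LPS (250 ng/mL) and ATP (1.25 mM) stimulation; lower signal means less secretion.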
# * = called active by the depositor; ? = inconclusive; / = not tested or not shown; [ ] = dose if it differs, or a comment. An excerpt weighted towards active compounds, which were near 19% of everything screened. Unless noted, calls follow the shape of the dose curve; as a rule, active = well fitted curve in the direction sought with a large enough effect; inconclusive = small, poorly fitted or top-dose-only effect, or another doubt; inactive = no such curve, though single readings can be large; an effect the other way counts as inactive or inconclusive. Unless noted, % is scaled to controls: 0 for no effect and ±100 for the full control effect.
SMILES,HT1080 IDH1KD tx,TDP1 cell noCPT,HT1080NT lethal,TDP1 cell CPT,uPA surface inh,IL-1B inflam inh
C=CCCC(=O)N1C[C@@H](CO)[C@@H](NC)C[C@H]1c1ccccc1Br,10%,-2%,13%,-18%,/,5
CCOC(=O)C1=CCN(S(=O)(=O)c2ccc(C)cc2)C1c1cccc(F)c1 (stereo not drawn),-5%,23µM*,-2%,?,/,-7
CN1C(=O)C2(OCC(C)([N+](=O)[O-])CO2)c2ccccc21 (stereo not drawn),4%,-11%,2%,-3%,0%,45
Cn1nc(NC(=O)CC23CC4CC(CC(C4)C2)C3)c2c(F)cccc21,-2%,-21%,2%,-28%,-21%,6
COc1cc(C(=O)NC(=S)NNC(=O)c2cnccn2)cc(OC)c1OC,15µM*,?,?,?,10µM*,11
NC(N)=NC(=O)c1nc(Cl)c(N2CCCCCC2)nc1N,?,7.1µM*,?,7.1µM*,-76%,?
O/N=C/c1ccccc1Oc1ccccc1,-5%,-23%,-8%,-12%,2%,18
Cc1ccc(C(=O)NCC(=O)NCC(c2ccco2)N2CCCCC2)cc1C (stereo not drawn),-2%,1%,-5%,?,-2%,-7
O=C(NC1CCCCCC1)c1c(O)nc2sccn2c1=O,?,15µM*,-10%,16µM*,4%,20
CC(C)CCNC(=O)CN1C(=O)c2cccnc2Oc2ccccc21,/,-18%,/,-4%,/,/
NC(=O)CC(NC(=O)c1ccccc1)c1ccc(NC2CCCCCCC2)c([N+](=O)[O-])c1 (stereo not drawn),-24%,23µM*,?,23µM*,-24%,-12
COc1cccc(C(=O)OCC(=O)NCCC2=CCCCC2)c1,1%,-10%,4%,-16%,2%,16
Cc1cccc(C(=O)N2N=C(c3ccc(NS(C)(=O)=O)cc3)CC2c2cccs2)c1 (stereo not drawn),-20%,-19%,-12%,23µM*,4%,-20
COC(=O)CSc1ncnc2c1sc1nc(N3CCOCC3)c3c(c12)CCCC3,17%,-5%,16%,-5%,-1%,21
CCCCCNC(=O)C(C1CC1)n1c(=O)c(-c2ccccc2)nc2ccccc21 (stereo not drawn),-2%,?,-29%,?,/,8
Cc1ccccc1-c1cc(C(=O)NCc2ccco2)n(CC2CC(c3cccnc3)=NO2)n1 (stereo not drawn),?,21µM*,?,18µM*,?,-4
Cc1ccc(C)c2nc(Cl)c(C3NC(=O)c4ccccc4N3)cc12 (stereo not drawn),?,16µM*,?,?,?,21
COCCn1c(C)cc(C2=NNC(=Nc3ccccc3)SC2)c1C,-2%,16µM*,-4%,22µM*,-1%,4
Cc1[nH]c(=O)c(C(=O)/C=C/c2ccccc2F)c2c1CCCC2,7.9µM*,3.3µM*,7.9µM*,4.6µM*,/,-97*
CCOC(=O)c1c(C)[nH]c(C(=O)COC(=O)[C@H](C)NC(=O)c2ccccc2Cl)c1C,6%,-28%,10%,-8%,0%,14
COc1ccc(N(C)S(=O)(=O)c2cccc(C(=O)N3CCN(c4ccccc4)CC3)c2)cc1,-13%,?,-12%,?,0%,-22
C/C(=N\NC(=O)c1ccc(NS(=O)(=O)c2cccs2)cc1)c1ccc(O)cc1O,23µM*,?,?,?,-3%,165

# Screens from PubChem BioAssay.
